Compounds without any hit were thinned out: in the full panel of roughly 79,000, 15% have a hit. No stated cut-off is given here; in the data, active means growth inhibition above about 70%; inactive means the rest.
How the values were obtained:
[1] = NCI Yeast Anticancer Drug Screen. Data for the rad50 strain (AID 155);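 further: 0% = growth of vehicle-only cultures of the same strain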; conditions: S. cerevisiae rad50 strain growth inhibition; at 50.0 µM; active compounds read high
Procedure, shortened: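 DNA repair mutant yeast, compound exposure, growth read-out; inhibition is taken relative to vehicle.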

[2] = NCI Yeast Anticancer Drug Screen. Data for the mec2-1 strain (AID 157); conditions: S. cerevisiae mec2-1 strain, at 50.0 µM, active compounds read high
Procedure, shortened: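 Test agents were screened against the mec2-1 yeast strain, with defined DNA repair or cell cycle alteration. Growth was scored as inhibition against vehicle-only controls.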

[3] = NCI Yeast Anticancer Drug Screen. Data for the sgs1 mgt1 strain (AID 161);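 further: 0% = growth of cultures given vehicle only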; conditions: S. cerevisiae sgs1 mgt1 strain, at 50.0 µM, active compounds read high
Procedure, shortened: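 Genetically altered yeast, compound exposure, growth inhibition relative to vehicle.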

[4] = NCI Yeast Anticancer Drug Screen. Data for the cln2 rad14 strain (AID 165);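 further: 0% = growth equal to vehicle treated cultures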; conditions: S. cerevisiae cln2 rad14 strain, at 50.0 µM, active compounds read high
Procedure, shortened: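 Growth of compound-exposed yeast (cln2 rad14 genotype) measured and expressed as inhibition relative to vehicle.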

[5] = NCI Yeast Anticancer Drug Screen. Data for the bub3 strain (AID 167); conditions: S. cerevisiae bub3 mutant strain, at 50.0 µM, active compounds read high
Procedure, shortened: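 In this screen, a yeast mutant lacking normal mitotic checkpoint function is challenged with compound. Relative growth versus vehicle gives the inhibition value.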

[6] = NCI Yeast Anticancer Drug Screen. Data for the mlh1 rad18 strain (AID 175); conditions: S. cerevisiae mlh1 rad18 strain growth inhibition; at 50.0 µM; active compounds read high
Procedure, shortened: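 In this whole-cell yeast screen, a strain with altered DNA damage repair is challenged with compound, and its growth is measured against matched vehicle-treated controls.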

Measured: growth inhibition

CCOC(=O)C1CC=CCC1C(=O)OCC (stereo unspecified)
inactive: [1] -5.25% | [2] -7.5% | [3] 0.5% | [4] 2.55% | [5] 1.3% | [6] -19.5%

CCOC(=O)C(C(=O)OCC)=C1N[C@H](C(=O)OCC)CS1
inactive: [1] -0.8% | [2] -17.5% | [3] -15.8% | [4] 13% | [5] -6.7% | [6] -22.8%

COc1ccc(C(=N)c2ccccc2C)cc1
inactive: [1] 8% | [2] -8.65% | [3] 6.05% | [4] 1.65% | [5] 8.5% | [6] -8.4%

O=C(O)CCc1ccc2c(c1)OCO2
inactive: [1] -2.1% | [2] -24.1% | [3] -5.85% | [4] -5.4% | [5] -34.1% | [6] -11.4%

C=CCOc1ccc2cc(Br)ccc2c1
inactive: [1] 3.85% | [2] -2.55% | [3] 6.3% | [4] -24.1% | [5] 4.4% | [6] 14.9%

CCOC(=O)C(C)(C)C(=O)Nc1ccccc1
inactive: [1] 5.2% | [2] -7.6% | [3] -3.6% | [4] 24.9% | [5] 3.6% | [6] 5.7%

Cc1ccc(NC(=O)OCCOc2ccccc2)cc1NC(=O)OCCOc1ccccc1
inactive: [1] 10.3% | [2] 17.1% | [3] 28% | [4] 6.3% | [5] 3.1% | [6] 33.9%

CNn1c(-c2ccc(C)cc2)n[nH]c1=O
inactive: [1] 8.95% | [2] 0.25% | [3] -5.95% | [4] 4.15% | [5] 18.7% | [6] 19.9%

C/C=C/C(=O)NN
inactive: [1] 13.3% | [2] 7.85% | [3] -4.65% | [4] -21.2% | [5] -2.9% | [6] 25.8%

CC(=O)c1cccc(NC(=O)Oc2ccc(Cl)cc2Cl)c1
inactive: [1] 4.55% | [2] 17.9% | [3] 3.25% | [4] 1% | [5] 11.3% | [6] 4.3%

CC(C)=CC1C(CBr)C1(C)C (stereo unspecified)
inactive: [1] 2.3% | [2] -15.2% | [3] -12.2% | [4] -26.2% | [5] -10.1% | [6] -11%

C=C(C(=O)O)C(=O)O
inactive: [1] -14.4% | [2] -3.6% | [3] -2.2% | [4] 4.35% | [5] 2% | [6] -4.7%

CCOC(=O)C(=O)C1CCCC(C)C1=O (stereo unspecified)
inactive: [1] 16% | [2] 11.8% | [3] -16.6% | [4] -43.1% | [5] 10.8% | [6] 1.05%

COC(=O)Cc1cccnc1
inactive: [1] -3.3% | [2] -6.85% | [3] -11.3% | [4] -0.55% | [5] 0.05% | [6] 12.7%

CCOc1c(C(=O)O)cnc2ccccc12
inactive: [1] -6.2% | [2] 19.5% | [3] -6.2% | [4] -38.9% | [5] -19.6% | [6] -0.75%

CCOC(=O)NC(Nc1cc(Cl)ccc1OC)(C(F)(F)F)C(F)(F)F
inactive: [1] 2.5% | [2] -10.5% | [3] -26.1% | [4] 9.65% | [5] 6.85% | [6] -5.2%

Fc1cc(F)c2c(c1)Nc1cc(F)cc(F)c1S2
inactive: [1] 27.5% | [2] 21.6% | [3] 4.75% | [4] -13.6% | [5] 22.9% | [6] 12.7%

CC(O)CN(CC(C)O)S(=O)(=O)c1ccc(N)cc1 (stereo unspecified)
inactive: [1] -9.15% | [2] -14.2% | [3] -0.45% | [4] -9.3% | [5] 13.8% | [6] -2%

Nc1ccc(C2NC=CN2)cc1
inactive: [1] -12.1% | [2] -7.65% | [3] -0.7% | [4] 29.8% | [5] -3.15% | [6] -1.65%

COc1ccc2cc(C(=O)CCC(=O)O)ccc2c1
inactive: [1] 2.7% | [2] -35% | [3] -16.4% | [4] -21.3% | [5] -38.5% | [6] 0.25%

C=C1CCc2ccccc2C1=O
inactive: [1] 23.4% | [2] -4% | [3] 4.25% | [4] -5.55% | [5] 7.15% | [6] 13.6%

Cc1cc(=O)[nH]c2ccc(Cc3ccc(Cl)cc3)cc12
inactive: [1] 12.8% | [2] 1.75% | [3] 4.9% | [4] 7.6% | [5] 3.1% | [6] 1.65%

CCc1nnc2n1N=C(c1ccc(-c3ccccc3)cc1)CS2
inactive: [1] 20.4% | [2] 28.3% | [3] 3.3% | [4] 5.05% | [5] 3.05% | [6] 26.1%

Oc1c(CNCc2ccccc2)cc(CNCc2ccccc2)c(O)c1CNCc1ccccc1
inactive: [1] 5.3% | [2] 8.85% | [3] -4.8% | [4] 3.2% | [5] 17.3% | [6] -14.8%

CC(=O)NC(Cc1ccccc1)/C(C)=N\O (stereo unspecified)
inactive: [1] -3.15% | [2] -2.05% | [3] -2.65% | [4] -15.2% | [5] 5.25% | [6] 4.8%

C=C1C(=O)OC2C1CCC1(C)CC(Br)C(=O)C(C)C21 (stereo unspecified)
inactive: [1] 1.7% | [2] -1.1% | [3] 13.9% | [4] 2.1% | [5] -5.85% | [6] -4.65%

CN(C)Cc1cc(C(=O)/C=C/c2ccccc2Cl)cc(CN(C)C)c1O
inactive: [1] -47% | [2] -22.6% | [3] -27.4% | [4] -43.9% | [5] 3.9% | [6] -31.1%

CC(C)c1ccc(C(=O)OCCCc2ccccc2)cc1
inactive: [1] 8.7% | [2] -5.65% | [3] 18.2% | [4] -10.7% | [5] 4% | [6] 0.8%

C=CCNC(=S)N(C)Cc1ccccc1Cl
inactive: [1] -7.2% | [2] 35.5% | [3] 34.8% | [4] -25.9% | [5] 36.4% | [6] 33.6%

COc1ccc(-c2cc(-c3ccco3)c(C#N)c(=S)n2C2OC(COC(C)=O)C(OC(C)=O)C(OC(C)=O)C2OC(C)=O)cc1 (stereo unspecified)
inactive: [1] 19.6% | [2] -4.25% | [3] 12.7% | [4] -2.75% | [5] 4.25% | [6] 34.2%

OCc1nc2ccccc2[nH]1
inactive: [1] 5.6% | [2] -4.5% | [3] -3.55% | [4] -27.2% | [5] 14.1% | [6] 3.3%

O=P(O)(OCC(Br)CBr)OCC(Br)CBr (stereo unspecified)
inactive: [1] -12.4% | [2] -7.05% | [3] 11.2% | [4] -45% | [5] 1.75% | [6] 23.8%

CCCCc1c[nH]c(=O)[nH]c1=O
inactive: [1] 4.55% | [2] 5.05% | [3] -8.4% | [4] -34.6% | [5] -12.6% | [6] 5.7%

CCOC(=O)c1cnc2ccccc2c1N=[N+]=[N-]
inactive: [1] -0.9% | [2] 27.8% | [3] 25.5% | [4] -34% | [5] 40.5% | [6] 29.9%

CC(C)(C)OC(=O)NC(CC(N)=O)C(=O)O (stereo unspecified)
inactive: [1] 23.1% | [2] -6% | [3] 8.9% | [4] -33.5% | [5] -6.45% | [6] 10.7%

COc1ccc(COC(=O)Nc2ccc([N+](=O)[O-])cc2)cc1
inactive: [1] -38.2% | [2] -3.6% | [3] -28.1% | [4] -5.3% | [5] -18.5% | [6] -12.2%

SCc1ccc(-c2ccc(CS)cc2)cc1
inactive: [1] 4.65% | [2] 2.55% | [3] 40% | [4] 39.8% | [5] 39.1% | [6] 23.3%

N#Cc1[nH]c(=O)n(-c2ccc(Cl)cc2)c1N
inactive: [1] -30.1% | [2] -58.6% | [3] -19% | [4] -11.3% | [5] -12.4% | [6] -33%

O=C1OC(c2ccc([N+](=O)[O-])cc2)=N/C1=C\c1cc(Br)ccc1O
inactive: [1] 52.8% | [2] 28.5% | [3] 49.7% | [4] 64.3% | [5] 50.4% | [6] 35%

Cc1ccc(S(=O)(=O)OC(c2ccccc2)C(F)(F)F)cc1 (stereo unspecified)
inactive: [1] -4.05% | [2] -15.6% | [3] -7.2% | [4] 6.9% | [5] 2.9% | [6] 2.85%

Cc1nn(-c2ccccc2)c2oc3ccccc3c(=O)c12
inactive: [1] -25.6% | [2] -7.4% | [3] -35.5% | [4] -29.5% | [5] -20.9% | [6] -31.1%

From PubChem BioAssay (NCI)
